In the supplement of paper PMC11732987, “Enantioselective OTUD7B fragment discovery through chemoproteomics screening and high-throughput optimisation” (Communications Chemistry, 2025):

What was measured:
Assay in all cases: log2 ratio of Biotin-Ahx-Ub-VS probe labelling (fragment/DMSO); higher = less target engagement (more negative = stronger competition), active = hit call of the paper (q ≤ 0.05, log2 ratio ≤ -1)
Conditions in all cases: compound concentration: 200 uM; treatment time: 3 h
USP9X = USP9X (UniProt Q93008)
Sequence of USP9X (Q93008 whole entry, the tested form may be a part): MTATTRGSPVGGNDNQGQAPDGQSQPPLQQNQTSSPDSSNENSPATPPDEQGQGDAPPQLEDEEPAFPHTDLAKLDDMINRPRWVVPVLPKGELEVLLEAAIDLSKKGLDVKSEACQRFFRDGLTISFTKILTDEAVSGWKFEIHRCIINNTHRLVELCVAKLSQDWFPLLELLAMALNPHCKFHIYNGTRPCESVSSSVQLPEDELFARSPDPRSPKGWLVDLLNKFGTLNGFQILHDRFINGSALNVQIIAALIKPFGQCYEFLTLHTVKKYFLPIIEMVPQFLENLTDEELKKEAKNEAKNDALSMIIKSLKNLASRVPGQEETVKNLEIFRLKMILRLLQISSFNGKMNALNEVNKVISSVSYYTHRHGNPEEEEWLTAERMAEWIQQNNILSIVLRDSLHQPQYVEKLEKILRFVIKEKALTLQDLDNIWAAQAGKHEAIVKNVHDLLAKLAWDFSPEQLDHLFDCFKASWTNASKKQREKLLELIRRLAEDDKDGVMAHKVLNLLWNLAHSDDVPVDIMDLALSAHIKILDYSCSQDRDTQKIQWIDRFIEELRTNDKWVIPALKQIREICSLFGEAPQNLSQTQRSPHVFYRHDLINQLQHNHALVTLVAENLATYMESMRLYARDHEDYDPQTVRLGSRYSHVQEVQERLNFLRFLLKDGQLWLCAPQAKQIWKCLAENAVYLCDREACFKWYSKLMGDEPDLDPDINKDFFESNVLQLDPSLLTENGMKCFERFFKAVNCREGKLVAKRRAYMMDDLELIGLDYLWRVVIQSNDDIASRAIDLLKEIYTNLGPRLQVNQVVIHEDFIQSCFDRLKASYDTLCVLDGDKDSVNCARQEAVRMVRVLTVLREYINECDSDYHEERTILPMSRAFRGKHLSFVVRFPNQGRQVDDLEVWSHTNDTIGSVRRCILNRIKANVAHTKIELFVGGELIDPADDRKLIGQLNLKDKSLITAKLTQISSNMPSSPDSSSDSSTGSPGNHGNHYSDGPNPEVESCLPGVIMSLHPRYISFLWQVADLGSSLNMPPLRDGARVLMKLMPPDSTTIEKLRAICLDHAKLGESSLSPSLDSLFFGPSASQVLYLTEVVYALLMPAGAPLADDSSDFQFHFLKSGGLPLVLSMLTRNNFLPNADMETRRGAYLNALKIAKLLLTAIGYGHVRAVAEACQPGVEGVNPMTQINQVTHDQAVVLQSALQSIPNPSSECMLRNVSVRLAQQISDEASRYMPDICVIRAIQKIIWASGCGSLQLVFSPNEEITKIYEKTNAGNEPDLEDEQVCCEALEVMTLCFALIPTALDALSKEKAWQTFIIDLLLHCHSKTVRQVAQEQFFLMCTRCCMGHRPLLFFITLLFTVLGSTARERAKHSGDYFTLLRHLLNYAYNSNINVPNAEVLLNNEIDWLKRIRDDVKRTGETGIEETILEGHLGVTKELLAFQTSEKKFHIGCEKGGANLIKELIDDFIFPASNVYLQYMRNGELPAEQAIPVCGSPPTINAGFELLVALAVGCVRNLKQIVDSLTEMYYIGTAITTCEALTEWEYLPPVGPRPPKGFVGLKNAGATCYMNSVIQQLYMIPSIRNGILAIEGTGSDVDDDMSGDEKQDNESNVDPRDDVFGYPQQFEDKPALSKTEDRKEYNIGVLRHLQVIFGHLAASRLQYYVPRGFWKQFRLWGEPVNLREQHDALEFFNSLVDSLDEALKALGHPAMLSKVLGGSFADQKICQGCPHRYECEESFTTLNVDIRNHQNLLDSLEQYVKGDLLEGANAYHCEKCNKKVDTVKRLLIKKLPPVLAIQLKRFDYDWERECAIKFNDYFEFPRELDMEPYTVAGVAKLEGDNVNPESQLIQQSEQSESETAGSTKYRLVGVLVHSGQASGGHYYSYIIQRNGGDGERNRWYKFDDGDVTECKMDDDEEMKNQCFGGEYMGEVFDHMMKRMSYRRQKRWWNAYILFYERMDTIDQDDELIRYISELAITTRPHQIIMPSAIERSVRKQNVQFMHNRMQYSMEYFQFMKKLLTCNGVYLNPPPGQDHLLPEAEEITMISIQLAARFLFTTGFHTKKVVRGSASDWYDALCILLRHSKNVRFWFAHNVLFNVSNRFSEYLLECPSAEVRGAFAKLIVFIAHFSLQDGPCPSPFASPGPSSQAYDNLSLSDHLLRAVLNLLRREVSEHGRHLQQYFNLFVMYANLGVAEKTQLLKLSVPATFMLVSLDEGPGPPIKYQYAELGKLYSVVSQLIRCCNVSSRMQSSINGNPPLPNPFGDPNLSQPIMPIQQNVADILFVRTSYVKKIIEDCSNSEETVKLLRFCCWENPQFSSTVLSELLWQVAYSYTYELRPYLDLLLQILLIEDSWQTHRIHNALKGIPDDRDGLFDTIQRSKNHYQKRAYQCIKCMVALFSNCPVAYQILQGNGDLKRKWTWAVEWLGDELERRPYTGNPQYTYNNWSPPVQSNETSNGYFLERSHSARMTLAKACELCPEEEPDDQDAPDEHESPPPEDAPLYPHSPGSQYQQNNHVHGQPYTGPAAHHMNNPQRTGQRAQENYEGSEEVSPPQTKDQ
How it was run: (§1)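 HEK293T lysate (495 µg per sample, in Tris/CHAPS/IGEPAL buffer with protease inhibitors) was exposed in triplicate for 3 h to fragment at 200 µM or to vehicle, then to Biotin-Ahx-Ub-VS at 0.5 µM final for 1 h. Labelled DUBs were enriched on NeutrAvidin, digested with LysC and trypsin, and analysed by diaPASEF LC-MS/MS. Spectronaut label-free quantities were normalised to the global median, and values are average log2 ratios of fragment over vehicle from an unpaired t-test. Only proteins with ≥2 unique peptides were used.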

UniProt O00487 = molecular target: UniProt O00487
Sequence of UniProt O00487 (O00487 whole entry): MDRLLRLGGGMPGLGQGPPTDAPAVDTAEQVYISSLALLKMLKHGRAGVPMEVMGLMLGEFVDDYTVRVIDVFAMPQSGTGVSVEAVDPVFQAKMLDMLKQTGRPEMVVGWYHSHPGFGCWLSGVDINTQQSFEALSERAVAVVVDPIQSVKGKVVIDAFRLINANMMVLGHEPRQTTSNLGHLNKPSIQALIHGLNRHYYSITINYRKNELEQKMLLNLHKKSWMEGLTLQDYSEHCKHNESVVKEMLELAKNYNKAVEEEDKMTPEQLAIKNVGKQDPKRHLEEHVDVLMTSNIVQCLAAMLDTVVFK
How it was run: as §1

UniProt O00507 = molecular target: UniProt O00507
How it was run: as §1

UniProt P51784 = molecular target: UniProt P51784
Sequence of UniProt P51784 (P51784 whole entry): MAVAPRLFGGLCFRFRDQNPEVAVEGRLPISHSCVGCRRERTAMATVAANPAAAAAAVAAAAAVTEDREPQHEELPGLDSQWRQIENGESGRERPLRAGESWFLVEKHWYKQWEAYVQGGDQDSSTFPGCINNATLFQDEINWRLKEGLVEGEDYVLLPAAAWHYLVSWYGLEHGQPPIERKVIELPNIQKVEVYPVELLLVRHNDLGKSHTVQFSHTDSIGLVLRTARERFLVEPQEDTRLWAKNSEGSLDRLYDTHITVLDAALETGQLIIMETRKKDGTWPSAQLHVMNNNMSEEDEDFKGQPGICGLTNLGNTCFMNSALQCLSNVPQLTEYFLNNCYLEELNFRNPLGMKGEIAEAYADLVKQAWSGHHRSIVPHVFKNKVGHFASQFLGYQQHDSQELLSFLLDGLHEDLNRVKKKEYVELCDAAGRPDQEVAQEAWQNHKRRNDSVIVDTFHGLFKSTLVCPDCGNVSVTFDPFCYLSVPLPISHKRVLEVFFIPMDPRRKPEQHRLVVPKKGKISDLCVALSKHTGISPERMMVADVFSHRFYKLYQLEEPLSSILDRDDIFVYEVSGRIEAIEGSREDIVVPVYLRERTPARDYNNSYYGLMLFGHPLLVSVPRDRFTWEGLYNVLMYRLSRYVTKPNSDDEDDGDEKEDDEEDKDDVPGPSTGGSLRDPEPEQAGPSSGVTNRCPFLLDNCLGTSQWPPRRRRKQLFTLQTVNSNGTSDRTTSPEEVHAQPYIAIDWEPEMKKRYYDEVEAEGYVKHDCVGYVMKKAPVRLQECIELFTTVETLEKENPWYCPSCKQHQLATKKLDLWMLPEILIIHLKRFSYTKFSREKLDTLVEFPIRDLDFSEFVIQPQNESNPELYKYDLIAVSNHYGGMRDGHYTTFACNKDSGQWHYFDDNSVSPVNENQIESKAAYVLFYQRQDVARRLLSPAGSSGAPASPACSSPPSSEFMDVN
How it was run: as §1

UniProt Q5T2D3 = molecular target: T1, UniProt Q5T2D3
T1 sequence (whole entry): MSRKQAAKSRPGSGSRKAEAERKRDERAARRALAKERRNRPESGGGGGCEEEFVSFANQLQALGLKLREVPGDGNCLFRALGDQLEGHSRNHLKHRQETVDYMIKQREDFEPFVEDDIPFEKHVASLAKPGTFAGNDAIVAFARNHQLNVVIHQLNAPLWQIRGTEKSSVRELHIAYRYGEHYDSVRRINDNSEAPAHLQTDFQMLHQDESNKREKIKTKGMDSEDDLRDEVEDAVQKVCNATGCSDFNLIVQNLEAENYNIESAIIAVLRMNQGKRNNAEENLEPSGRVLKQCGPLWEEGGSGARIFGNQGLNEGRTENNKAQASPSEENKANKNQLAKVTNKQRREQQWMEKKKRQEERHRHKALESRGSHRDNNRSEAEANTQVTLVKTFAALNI
How it was run: as §1

UniProt Q8TE49 = molecular target: T2, UniProt Q8TE49
T2 sequence (whole entry): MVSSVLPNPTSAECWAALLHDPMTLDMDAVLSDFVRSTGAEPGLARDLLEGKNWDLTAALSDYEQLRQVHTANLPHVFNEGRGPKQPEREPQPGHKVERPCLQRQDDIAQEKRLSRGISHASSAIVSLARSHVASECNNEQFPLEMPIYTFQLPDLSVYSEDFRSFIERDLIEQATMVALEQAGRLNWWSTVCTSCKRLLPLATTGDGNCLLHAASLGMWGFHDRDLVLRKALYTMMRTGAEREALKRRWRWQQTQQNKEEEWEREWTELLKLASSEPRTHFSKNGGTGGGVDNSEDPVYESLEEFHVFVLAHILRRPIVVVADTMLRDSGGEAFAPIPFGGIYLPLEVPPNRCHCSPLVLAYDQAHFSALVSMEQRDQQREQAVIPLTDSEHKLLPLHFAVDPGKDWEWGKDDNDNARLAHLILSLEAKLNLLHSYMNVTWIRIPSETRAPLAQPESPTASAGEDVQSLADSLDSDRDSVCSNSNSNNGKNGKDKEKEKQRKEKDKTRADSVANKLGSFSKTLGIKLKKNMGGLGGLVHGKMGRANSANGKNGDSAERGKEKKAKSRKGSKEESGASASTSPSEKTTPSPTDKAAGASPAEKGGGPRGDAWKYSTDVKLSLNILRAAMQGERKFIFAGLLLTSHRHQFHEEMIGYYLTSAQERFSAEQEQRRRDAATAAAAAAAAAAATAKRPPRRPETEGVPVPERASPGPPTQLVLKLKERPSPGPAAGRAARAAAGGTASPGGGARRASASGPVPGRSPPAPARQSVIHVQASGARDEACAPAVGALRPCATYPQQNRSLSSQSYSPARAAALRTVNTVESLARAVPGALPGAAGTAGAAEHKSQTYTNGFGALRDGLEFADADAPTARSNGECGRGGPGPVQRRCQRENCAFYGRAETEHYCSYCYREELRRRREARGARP
How it was run: as §1

UniProt Q9P2H5 = molecular target: T3, UniProt Q9P2H5
T3 sequence (whole entry): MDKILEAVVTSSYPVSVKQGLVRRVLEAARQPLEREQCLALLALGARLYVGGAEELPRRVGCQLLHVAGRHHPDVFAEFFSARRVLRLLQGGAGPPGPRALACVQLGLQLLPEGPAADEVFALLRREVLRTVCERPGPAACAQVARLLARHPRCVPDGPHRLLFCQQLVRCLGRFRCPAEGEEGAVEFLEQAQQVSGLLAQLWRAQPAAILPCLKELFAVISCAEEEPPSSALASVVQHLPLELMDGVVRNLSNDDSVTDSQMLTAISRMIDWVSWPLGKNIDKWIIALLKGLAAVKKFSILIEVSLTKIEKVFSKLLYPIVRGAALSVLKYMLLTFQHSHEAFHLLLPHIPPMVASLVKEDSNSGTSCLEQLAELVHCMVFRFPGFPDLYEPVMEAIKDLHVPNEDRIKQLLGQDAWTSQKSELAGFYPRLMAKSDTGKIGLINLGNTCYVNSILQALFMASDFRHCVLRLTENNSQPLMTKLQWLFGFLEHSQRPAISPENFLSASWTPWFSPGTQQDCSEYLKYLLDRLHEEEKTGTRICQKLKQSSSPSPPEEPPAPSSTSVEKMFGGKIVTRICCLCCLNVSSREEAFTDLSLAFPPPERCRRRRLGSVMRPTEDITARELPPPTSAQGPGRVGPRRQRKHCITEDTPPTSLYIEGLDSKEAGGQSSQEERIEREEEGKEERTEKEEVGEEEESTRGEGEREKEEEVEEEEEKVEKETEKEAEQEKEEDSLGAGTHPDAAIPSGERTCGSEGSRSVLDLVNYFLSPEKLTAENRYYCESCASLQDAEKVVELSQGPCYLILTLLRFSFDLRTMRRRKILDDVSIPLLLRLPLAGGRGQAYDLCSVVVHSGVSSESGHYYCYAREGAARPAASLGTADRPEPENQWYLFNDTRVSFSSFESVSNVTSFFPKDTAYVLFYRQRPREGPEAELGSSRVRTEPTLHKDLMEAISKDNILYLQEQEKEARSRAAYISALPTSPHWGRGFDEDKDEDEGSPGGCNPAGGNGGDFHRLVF
How it was run: as §1

UniProt Q9UGI0 = molecular target: T4, UniProt Q9UGI0
T4 sequence (whole entry): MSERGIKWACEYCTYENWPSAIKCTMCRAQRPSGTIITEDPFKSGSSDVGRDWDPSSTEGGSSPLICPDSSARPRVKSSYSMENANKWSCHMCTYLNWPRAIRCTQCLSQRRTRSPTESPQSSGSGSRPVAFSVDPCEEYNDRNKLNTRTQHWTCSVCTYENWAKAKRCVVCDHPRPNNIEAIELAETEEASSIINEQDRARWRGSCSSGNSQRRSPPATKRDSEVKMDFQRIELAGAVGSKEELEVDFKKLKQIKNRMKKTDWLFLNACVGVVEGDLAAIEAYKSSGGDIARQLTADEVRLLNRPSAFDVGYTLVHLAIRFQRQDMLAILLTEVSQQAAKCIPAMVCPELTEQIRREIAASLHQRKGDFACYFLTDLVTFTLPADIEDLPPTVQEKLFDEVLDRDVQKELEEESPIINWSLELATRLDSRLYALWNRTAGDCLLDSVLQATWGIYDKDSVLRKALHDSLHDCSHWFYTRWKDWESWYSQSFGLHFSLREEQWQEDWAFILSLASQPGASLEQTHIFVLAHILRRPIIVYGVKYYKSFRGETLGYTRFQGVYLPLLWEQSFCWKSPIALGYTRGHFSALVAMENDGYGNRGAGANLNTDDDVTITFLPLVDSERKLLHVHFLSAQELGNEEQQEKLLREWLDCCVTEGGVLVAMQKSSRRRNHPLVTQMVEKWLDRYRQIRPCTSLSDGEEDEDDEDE
How it was run: as §1

YOD1 = molecular target: T5, YOD1 (UniProt Q5VVQ6)
T5 sequence (whole entry): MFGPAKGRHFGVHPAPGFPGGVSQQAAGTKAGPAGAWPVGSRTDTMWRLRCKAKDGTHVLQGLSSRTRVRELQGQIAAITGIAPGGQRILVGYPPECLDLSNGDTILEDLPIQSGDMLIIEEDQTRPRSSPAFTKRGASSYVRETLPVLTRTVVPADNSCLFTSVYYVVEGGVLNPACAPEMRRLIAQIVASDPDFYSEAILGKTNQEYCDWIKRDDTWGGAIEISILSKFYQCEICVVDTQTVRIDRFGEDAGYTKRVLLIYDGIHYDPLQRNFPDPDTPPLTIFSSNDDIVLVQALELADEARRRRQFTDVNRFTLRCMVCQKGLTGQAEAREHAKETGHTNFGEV
How it was run: as §1

Measured: log2 ratio of Biotin-Ahx-Ub-VS probe labelling

Cc1ccccc1C1(CNC(=O)CCl)CCOCC1
inactive: USP9X -0.0641 | UniProt O00487 -0.115 | UniProt O00507 0.332 | UniProt P51784 0.00427 | UniProt Q5T2D3 -0.0687 | UniProt Q8TE49 -0.333 | UniProt Q9P2H5 -0.221 | UniProt Q9UGI0 -0.577 | YOD1 -0.0207
